Only some compounds are listed: those with a hit (about 2.2% of all), similar ones and a draw of the others.
CF NFkB block: cystic fibrosis NF-kB activation inhibition. KKLEB NF-kB-GFP reporter, PAF-induced, GFP fluorescence overnight. hit rate 0.86% among 360,000. inhibition, % at 5 µM;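 active means at least 50% inhibition at 5 µM, scaled per plate between neutral and stimulator controls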;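 further: PAF is a Pseudomonas aeruginosa culture filtrate used as stimulus; plate controls were PAF-stimulated DMSO wells for no effect and unstimulated DMSO wells for full effect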
iPSC survival up: enhancers of human iPSC single-cell survival; hiPSC single-cell survival, ATPlite luminescence; 100% = ROCK inhibitor wells, 0% = DMSO; survival enhancement, % at 20 µM; hit rate 0.044% among 360,000; AID 602274; in the data active means survival enhancement above about 18%;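 further: cells exposed to compounds for 16 hours before the ATP read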
HIF-2a block: HIF-2a inhibition. 786-0 RCC cells HIF-2a reporter, luciferase luminescence, overnight. inhibition, % at 18.8 µM. hit rate 0.72% among 360,000;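 active means inhibition of the luminescence signal of 40% or more relative to plate controls, in a single-dose primary screen at 18.75 µM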
TRAIL sens C8: sensitizes caspase-8 expressing cells to TRAIL; NB7+C8 cells + TRAIL, ATPlite viability luminescence; inhibition (viability loss, TRAIL sensitization), % at 10 µM; hit rate 1% among 360,000;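 active means compounds causing at least 50% loss of cell viability in the single-dose screen, relative to plate controls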
PPC-1+TRAIL kill: PPC-1 cancer cell killing with TRAIL present. PPC-1 cells + TRAIL, ATPLite viability luminescence. cell killing (% activity), % at 4 µM or 5 µM. hit rate 0.41% among 220,000. AID 1443;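 active means cell killing above 50% in the first pass at 4 µM, then a duplicate retest at 5 µM averaging 50% or more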;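 further: plate controls were cells with TRAIL plus DMSO for no effect and medium-only wells lacking cells for full effect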
KKLEB tox: counter-screen for CF NF-kB inhibitors: cytotoxicity | KKLEB CF airway cells viability, ATPlite luminescence, overnight; active compounds read low; cells stimulated with P. aeruginosa culture filtrate | activity change (cytotoxicity), % at 5 µM | hit rate 0.36% among 360,000;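 active means corrected activity change at or below -50% at 5 µM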
Active calls of the source: *; · = not tested or not shown.

SMILES | CF NFkB block | iPSC survival up | HIF-2a block | TRAIL sens C8 | PPC-1+TRAIL kill | KKLEB tox
O=C(CCc1c[nH]c2ccccc12)N1CCN(c2ccc(O)cc2)CC1 | -5 | 2 | 9 | -3 | 9 | 4
Cc1cc(C(=O)Nc2cccc(-c3ccc(N4CCOCC4)nn3)c2)ccc1[N+](=O)[O-] | 18 | 0 | -222 | 51* | · | -22
O=C(Nc1ccc(O)cc1)c1ccc(NC(=O)c2cccs2)cc1 | 1 | 0 | -107 | 66* | · | -4
Cc1cnc(C(=O)OC(C)C(=O)Nc2cccc3ccccc23)cn1 (centres undefined) | -37 | 0 | -7 | -1 | · | 19
Cc1cc(C(=O)N/N=C/c2ccc(Cl)c([N+](=O)[O-])c2)c(C)n1-c1ccc(F)cc1 | 1 | 1 | 61* | 2 | 4 | 1
COc1ccc2sc3c(=O)[nH]c4ccccc4c3c2c1 | 63* | 0 | 17 | 10 | 8 | -26
CC(C)c1ccc(C(=O)NC2=NCCS2)cc1 | -3 | -2 | -51 | 70* | 46 | -10
NC1=NC(=O)C(=Cc2ccccc2)S1 | -16 | 1 | -8 | 2 | · | 6
Cc1cc(-c2ccc(N3CCOCC3)cc2)nc2ccccc12 | -15 | -3 | -210 | 65* | 30 | -28
CCCCCn1c(N)c(-c2nc3ccccc3s2)c2c([N+](=O)[O-])nn(CC)c(=O)c21 | 59* | 0 | -11 | -1 | 33 | -58*
Cc1ccc(Cc2nc(-c3ccccn3)no2)cc1 | 9 | -2 | -138 | 20 | 18 | -2
CCN(CC)c1ccc(/C=N/N=C(N)N)c(O)c1 | 3 | 0 | -16 | 17 | 12 | 4
CCOC(=O)CSc1ccc(-c2nc3cc(C)c(C)cc3[nH]2)cn1 | -17 | -3 | -57 | 47 | 37 | 11
C=CCc1c(C)nc(SCc2ccccc2)[nH]c1=O | -10 | 1 | -93 | -5 | · | 11
N/C(=N\OC(=O)c1ccccc1)c1ccn[nH]1 | -16 | 0 | -172 | 56* | · | 13
O=C(NCc1ccccc1)c1noc2c1CCCCC2 | -4 | -2 | -277 | -1 | 19 | -7
C=CCn1c(O)c2ccc(C(=O)N=NC(=O)c3ccc(F)cc3)cc2c1O | -11 | 0 | 18 | -17 | · | 19
COc1cccc(N(CC(=O)NCCSc2ccccn2)S(=O)(=O)c2ccccc2)c1 | 2 | 0 | 7 | 7 | · | -3
CCCC(=O)Nc1ccc(-c2csc(N/N=C\c3ccncc3)n2)cc1 | -26 | -1 | -174 | 71* | 15 | 0
CN(C)CCCN(C(=O)c1ccc(C(=O)c2ccccc2)cc1)c1nc2cc3c(cc2s1)OCO3 | 11 | -1 | -4 | 53* | · | -7
CCOc1ccccc1N1CCN(C(=O)c2cc[n+]([O-])cc2)CC1 | -3 | -2 | 13 | -4 | 28 | 5
COCCNc1nc(N2CCCCC2)c2cnn(C)c2n1 | 17 | 1 | 10 | -1 | · | 1
CN(C)C(=O)CCc1ccc2c3c([nH]c2c1)[C@]1(C)[C@@H](C(=O)N2CCOCC2)C[C@H](CC(=O)NCCC2=CCCCC2)C(=O)N1CC3 | 12 | 0 | -3 | 4 | · | 5
CC12CCC(=O)C=C1CCC1C2CCC2(C)C1CCC2(O)C(=O)CO (centres undefined) | 24 | 0 | 6 | 10 | · | 27
CC1CN(C(=O)COC(=O)CSc2ccc([N+](=O)[O-])cc2)CC(C)O1 (centres undefined) | 3 | 4 | 9 | -5 | · | -19
CCC(NC(=O)Nc1nnc(C(F)(F)F)s1)(C(F)(F)F)C(F)(F)F | 58* | -2 | 27 | 44 | 41 | -51*
COc1ccc(C(=O)NC2=NCCS2)cc1 | 8 | 1 | -156 | 4 | · | -14
COc1cccc(C(=O)Nc2nnc(SCC(=O)NC3CCCC3)s2)c1 | 6 | -1 | -148 | 57* | · | -18
Nc1ccc(Oc2ccc3nc(-c4ccccc4)c(-c4ccccc4)nc3c2)cc1 | · | · | · | · | -13 | ·
CCOC(=O)N1CCC(Nc2c(-c3ccc(C)cc3)c(=O)c2=O)CC1 | -9 | 0 | 18 | 60* | 37 | 4

Source: PubChem BioAssay
